This is an account of results in PubChem BioAssay.

Records with an inconclusive call do not appear. The list shows a part of the results. The source made the active and inactive calls.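 The calls were made as follows, unless noted: active = percent response above a set limit, the screen-wide mean plus 3 SD (cut at about 130% in these data); inactive = the rest.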

The nature of experiment [1]: yeast TOR pathway RPL19A-GFP modulators, primary screen, cell-based, S. cerevisiae, multiplex flow cytometry (AID 1862; in the data active = percent of DMSO control GFP below about 86%;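 also: lower values mimic rapamycin by blocking the RPL19A rise seen in DMSO cells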). The conditions noted are these: S. cerevisiae RPL19A-GFP strain, flow cytometry fluorescence, 3 h; at 10 µM; stronger effect = lower value.
A short description of experiment [2]: modulators of MEP2-GFP levels in yeast, primary screen, S. cerevisiae, multiplex flow cytometry (AID 1867;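 active = GFP response, as percent of the DMSO control, above the screen-wide mean plus 3 SD, about 139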;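 also: median GFP channel fluorescence of barcode-gated MEP2-GFP cells measured by flow cytometry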). Conditions: S. cerevisiae MEP2-GFP strain, 3 h, at 10 µM, stronger effect = higher value, 100% means same as DMSO wells.
A short description of experiment [3]: modulators of CIT2-GFP expression in yeast, primary screen, S. cerevisiae, GFP fusion, multiplex flow cytometry (AID 1870).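 Also: barcoded CIT2-GFP strain pooled with four other GFP strains with rapamycin as positive control; median GFP fluorescence per well over plate mean of DMSO wells so 100% = DMSO.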 Conditions: 3 h, at 10 µM, stronger effect = higher value. For orientation: Flow cytometry measures light scatter and fluorescence of single cells or particles in a stream.
Experiment [4] in a line: modulators of LAP4-GFP expression in yeast, primary screen, S. cerevisiae, multiplex flow cytometry (AID 1873;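 active = GFP signal, as percent of the solvent control, above the screen mean plus 3 SD, about 149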). The conditions noted are these: 3 h, at 10 µM, stronger effect = higher value.
A short description of experiment [5]: modulators of AGP1-GFP expression in yeast TOR pathway, primary screen, cell-based, multiplex flow cytometry, S. cerevisiae (AID 1887;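 active = GFP signal above the screen-wide mean plus 3 SD, that is over about 124.5% of the solvent control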;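 also: AGP1-GFP fusion strain of S. cerevisiae within a five-strain barcoded multiplex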). Conditions: 3 h, at 10 µM, stronger effect = higher value.
The nature of experiment [6]: RPL19A-GFP modulators, yeast TOR pathway, confirmation, cell-based, S. cerevisiae, flow cytometry, cherry picks, mother/daughter gates (AID 2270;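 active = GFP response below 50% of the DMSO control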). Conditions: S. cerevisiae RPL19A-GFP strain, 3 h, at 10 µM, stronger effect = lower value, 100 = same GFP as DMSO wells.
Experiment [7] in a line: LAP4-GFP expression modulators in yeast, confirmation, cell-based, cherry picks, flow cytometry, mother/daughter gates (AID 2271;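 active = GFP response above 150% of the DMSO control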;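 also: ratio of sample to DMSO plate mean so 100% equals DMSO level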). Conditions: S. cerevisiae LAP4-GFP strain, 3 h, at 10 µM, stronger effect = higher value, 100 means same as DMSO control.
Experiment [8] can be described thus: modulators of MEP2-GFP levels in yeast, confirmation, S. cerevisiae, flow cytometry GFP, cherry picks (AID 2272;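 active = GFP response above 150% of the DMSO control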;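 also: ratio of well signal to plate DMSO mean so 100% equals DMSO level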). Conditions: S. cerevisiae MEP2-GFP strain, 3 h, at 10 µM, stronger effect = higher value.
Experiment [9] is described as follows: modulators of CIT2-GFP expression in yeast, confirmation, S. cerevisiae, GFP fusion, cherry picks, mother/daughter gates (AID 2274;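 active = GFP response above 150% of the DMSO level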). Conditions: S. cerevisiae CIT2-GFP strain, flow cytometry, 3 h, at 10 µM, stronger effect = higher value.
Experiment [10] can be described thus: inhibitors of CD8+ T cell-vesicle binding, pilot screen, LFA-1/ICAM-1 modulator project, MLPCN validation set, flow cytometry (AID 2523;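 active = response below a set limit, under 55% cells CD8-positive and vesicle-bound, and CD8 cells' 90th-percentile brightness under 279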;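 as to vesicle binding response: mean PE anti-B7-1 fluorescence of CD8+ cells relative to row control; 100% = QL9-loaded vesicles with DMSO vehicle in the same plate row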). The conditions noted are these: 2C mouse CD8+ T cells, at 7 µM, stronger effect = lower value; double positive events: measured here: CD8+/vesicle+ event percentage.
Experiment [11] in a line: disruption of biotin probe capture by avidin, counter-screen for RGS protein interaction modulators, biochemical, flow cytometry, bead-based (AID 1783;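 active = inhibition above 50%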;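 also: median green fluorescence of gated singlet beads compared with DMSO control wells; 0% = DMSO wells and 100% = complete loss of bead fluorescence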). The conditions noted are these: streptavidin beads, fluorescein-biotin binding; at 10 µM, stronger effect = higher value.
For experiment [12], the target named is Guanine nucleotide-binding protein G(o) subunit alpha (Homo sapiens) (UniProt P09471). Description: RGS8-Galphao binding modulators, confirmation, biochemical, multiplexed bead flow cytometry, single concentration (AID 1836; in the data active = binding response below about 72% or above about 130%; inactive = in between;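 also: Galphao activated as GDP AlF4 complex before binding bead RGS8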). The conditions noted are these: bead-based flow cytometry RGS8-Galphao binding, fluorescence; at 10 µM; actives lie on both sides.
For experiment [13] the target is unchanged. Put plainly: RGS7-Galphao binding modulators, confirmation, biochemical, multiplexed bead flow cytometry, single concentration (AID 1837; in the data active = response below about 75% or above about 130%; inactive = in between;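 also: fluorescent Galphao activated with GDP and aluminum fluoride binding bead-coupled RGS7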). Conditions: bead-based flow cytometry RGS7-Galphao binding; at 10 µM; actives lie on both sides.
The target of experiment [14] is Regulator of G-protein signaling 16 (Homo sapiens) + Guanine nucleotide-binding protein G(o) subunit alpha (Homo sapiens) (UniProt O15492+P09471). Description: modulators of RGS16-Galphao protein binding, confirmation, biochemical, single concentration, multiplexed bead flow cytometry (AID 1838; in the data active = response below about 74% or above about 130%; inactive = in between;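 also: Galphao activated as the GDP aluminium fluoride complex binding bead-coupled RGS16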). The conditions noted are these: bead-based flow cytometry, at 10 µM, actives lie on both sides.

In experiment [15] the target is Guanine nucleotide-binding protein G(o) subunit alpha (Homo sapiens) (UniProt P09471). Description: modulators of RGS4-Galphao protein binding, confirmation, biochemical, single concentration, multiplexed bead flow cytometry (AID 1840; in the data active = binding response below about 74% or above about 130%; inactive = in between). Conditions: at 10 µM, actives lie on both sides.
Experiment [16] addresses Guanine nucleotide-binding protein G(o) subunit alpha (Homo sapiens) + Regulator of G-protein signaling 19 (Homo sapiens) (UniProt P09471+P49795). Description: regulators of RGS19-Galphao binding, confirmation, biochemical, single point, multiplexed bead flow cytometry (AID 1841; in the data active = response below about 50% or above about 160%; inactive = in between;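 also: 100% = no compound control and 0% = blank background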). Conditions: bead-based flow cytometry RGS19-Galphao binding; at 10 µM; actives lie on both sides.

Setting [17] is: measured here: daughter cell gate.
Setting [18] is: measured here: mother cell gate.
[19] abbreviates: measured here: daughter cell gate response.
[20] abbreviates: measured here: mother cell gate response.

Chain of Guanine nucleotide-binding protein G(o) subunit alpha (Homo sapiens) (P09471 whole entry, looked up): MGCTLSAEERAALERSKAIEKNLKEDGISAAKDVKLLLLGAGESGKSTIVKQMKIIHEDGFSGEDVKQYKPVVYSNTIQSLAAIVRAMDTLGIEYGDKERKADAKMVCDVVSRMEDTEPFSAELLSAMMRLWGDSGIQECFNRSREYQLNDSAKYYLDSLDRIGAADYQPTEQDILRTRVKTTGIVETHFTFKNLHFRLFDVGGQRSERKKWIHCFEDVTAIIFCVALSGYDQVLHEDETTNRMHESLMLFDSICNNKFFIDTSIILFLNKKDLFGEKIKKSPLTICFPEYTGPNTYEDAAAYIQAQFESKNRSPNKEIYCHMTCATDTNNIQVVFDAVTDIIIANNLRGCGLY
Chain of Guanine nucleotide-binding protein G(o) subunit alpha (Homo sapiens) + Regulator of G-protein signaling 19 (Homo sapiens) (P09471 whole entry, looked up): as above
Chain of Guanine nucleotide-binding protein G(o) subunit alpha (Homo sapiens) + Regulator of G-protein signaling 19 (Homo sapiens) (P49795 whole entry, looked up): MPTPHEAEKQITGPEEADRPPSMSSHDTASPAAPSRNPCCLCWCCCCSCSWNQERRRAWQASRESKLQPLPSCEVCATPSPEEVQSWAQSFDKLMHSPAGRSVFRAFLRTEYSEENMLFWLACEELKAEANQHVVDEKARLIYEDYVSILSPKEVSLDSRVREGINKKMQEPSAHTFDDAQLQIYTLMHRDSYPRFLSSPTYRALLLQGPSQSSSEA
Chain of Regulator of G-protein signaling 16 (Homo sapiens) + Guanine nucleotide-binding protein G(o) subunit alpha (Homo sapiens) (O15492 whole entry, looked up): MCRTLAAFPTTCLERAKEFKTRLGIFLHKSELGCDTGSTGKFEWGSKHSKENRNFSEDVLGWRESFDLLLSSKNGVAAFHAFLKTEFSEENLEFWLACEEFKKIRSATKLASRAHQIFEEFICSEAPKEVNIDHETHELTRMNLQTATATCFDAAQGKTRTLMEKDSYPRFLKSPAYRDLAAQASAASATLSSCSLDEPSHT
Chain of Regulator of G-protein signaling 16 (Homo sapiens) + Guanine nucleotide-binding protein G(o) subunit alpha (Homo sapiens) (P09471 whole entry, looked up): as the sequence (P09471 whole entry, looked up) above

Take `CC(C)CC(=O)Nc1ccc2oc(-c3ccncc3)nc2c1`: the percent of DMSO control GFP in [1] was 92.2% (inactive). Moreover, the GFP response vs DMSO was 144% (active) in experiment [2]; 82.5% (inactive) in experiment [4]; 103% (inactive) in experiment [6]; 99.8% in [6] (setting [17]); 104% in experiment [6] (setting [18]); 97.8% (inactive) in experiment [8]. Further, in experiment [3], the percent response of DMSO control was 103% (inactive). Moreover, the GFP response, % of DMSO in experiment [5] was 83.8% (inactive); in [9], 108% (inactive); in experiment [9] (setting [17]) it was 99.7%; in experiment [9] (setting [18]), 107%. For the same compound, the GFP response relative to DMSO is 98.7% (inactive) in [7], 98.7% in [7] (setting [19]) and 101% in experiment [7] (setting [20]). For the same compound, the double positive events in experiment [10] amounted to 71.3%. The vesicle binding response in experiment [10] was 292% (inactive).

On to `CN/C(=C/[N+](=O)[O-])NCCSCc1ccc(CN(C)C)o1`, for which the percent of DMSO control GFP in [1] is 91.7% (inactive). The GFP response vs DMSO was 150% (active) in experiment [2]; 83.6% (inactive) in experiment [4]; 100% (inactive) in experiment [6]; 101% in experiment [6] (setting [17]); 99.2% in experiment [6] (setting [18]); 107% (inactive) in experiment [8]. Besides, the percent response of DMSO control in experiment [3] was 108% (inactive). For the same compound, the GFP response, % of DMSO was 87.7% (inactive) in [5], 101% (inactive) in [9], 105% in experiment [9] (setting [17]) and 99.7% in [9] (setting [18]). For the same compound, the GFP response relative to DMSO in experiment [7] is 97.9% (inactive); in [7] (setting [19]), 97.6%; in experiment [7] (setting [20]), 96.1%. This compound gave a double positive events in experiment [10] of 64.5%. For the same compound, in experiment [10], the vesicle binding response was 123% (inactive).

In general, inhibition refers to the change of the read-out against control, counted positive when it falls. Consider `COc1ccccc1CCNC(=O)CSc1nnc2ccc(-c3cccnc3)nn12`, for which, in [11], the inhibition is -0.7% (inactive). Further, the binding response (% of control) was 100% (inactive) in experiment [12] and 101% (inactive) in experiment [15]. Also, the response (percent of control binding) in experiment [13] is 103% (inactive); in experiment [16] it was 107% (inactive). Also, in [14], the response (% of control binding) is 101% (inactive).

Consider `c1cnc2c(c1)ccc1cccnc12`, for which the percent of DMSO control GFP in experiment [1] was 98.9% (inactive). Further, the GFP response vs DMSO in experiment [2] is 107% (inactive); in experiment [4], 174% (active); in experiment [6] it was 101% (inactive); in [6] (setting [17]), 100%; in [6] (setting [18]), 100%; in experiment [8], 112% (inactive). In addition, the percent response of DMSO control in experiment [3] was 96.4% (inactive). In addition, the GFP response, % of DMSO in [5] was 117% (inactive); in [9] it was 111% (inactive); in [9] (setting [17]), 117%; in [9] (setting [18]), 107%. Further, the GFP response relative to DMSO in experiment [7] is 116% (inactive); in experiment [7] (setting [19]) it was 116%; in experiment [7] (setting [20]), 117%. This compound also registered a double positive events in experiment [10] of 59.5%. Further, the vesicle binding response in experiment [10] is 192% (inactive).

Consider `C[C@]12CC[C@@H]3c4ccc(O)cc4C(=O)C[C@H]3[C@@H]1CC[C@@H]2O`, for which the percent of DMSO control GFP in experiment [1] was 98.3% (inactive). The GFP response vs DMSO is 148% (active) in [2]; 88% (inactive) in experiment [4]; 97.4% (inactive) in experiment [6]; 95.6% in experiment [6] (setting [17]); 98.5% in experiment [6] (setting [18]); 95.7% (inactive) in experiment [8]. For the same compound, the percent response of DMSO control in experiment [3] was 116% (inactive). For the same compound, the GFP response, % of DMSO in experiment [5] is 97.5% (inactive); in experiment [9], 111% (inactive); in experiment [9] (setting [17]) it was 108%; in experiment [9] (setting [18]) it was 113%. For the same compound, the GFP response relative to DMSO in [7] is 90.2% (inactive); in experiment [7] (setting [19]) it was 95.6%; in experiment [7] (setting [20]) it was 92.1%. Besides, the double positive events in experiment [10] came out at 39.3%. Moreover, in experiment [10], the vesicle binding response is 60.7% (active).

In the case of `Cn1c(=O)c(C(=O)NCCO)c(O)c2ccccc21`, in experiment [1], the percent of DMSO control GFP was 103% (inactive). Also, the GFP response vs DMSO in experiment [2] is 105% (inactive); in experiment [4], 104% (inactive); in [6], 101% (inactive); in experiment [6] (setting [17]) it was 102%; in experiment [6] (setting [18]), 103%; in experiment [8], 96.2% (inactive). Also, the percent response of DMSO control in experiment [3] was 103% (inactive). Besides, the GFP response, % of DMSO in experiment [5] is 113% (inactive); in experiment [9] it was 96.9% (inactive); in experiment [9] (setting [17]), 108%; in experiment [9] (setting [18]), 97.3%. Also, the GFP response relative to DMSO in experiment [7] was 87.6% (inactive); in experiment [7] (setting [19]) it was 86.4%; in experiment [7] (setting [20]), 88.7%. Further, in [10], the double positive events was determined as 60.8%. The vesicle binding response in [10] is 185% (inactive).
